# Experimental data as given in PubChem BioAssay (EPA / NIEHS).
# Activity calls are given as the source filed them. How the source made its calls: active means hit-call score of the fitted dose curve at least 0.9, where 1 is the maximum; inactive means score below 0.9.
# What was measured:
# [1] = APR_HepG2_P-H2AX_72hr: Apredica 72-hour HepG2 Assay for H2AX Phosphorylation (AID 2282916); conditions: imaging, actives raise or lower the signal;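 further: phospho-histone H2A.x immunostain intensity per cell marking DNA damage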
# Procedure, shortened: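 HepG2 cells treated 72 h at 0.39–200 uM, 0.5% DMSO final, duplicates. Formaldehyde-fixed, Triton-permeabilised, immunostained for phospho-H2A.x with Hoechst; fluorescence imaged at 20x, bidirectional fit versus DMSO.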
# [2] = APR_HepG2_MitoMembPot_72hr: Apredica 72-hour HepG2 Assay for Mitochondrial Membrane Potential (AID 2282917); conditions: imaging, actives raise or lower the signal
# Procedure, shortened: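 HepG2 cells dosed 72 hr with compound at 0.39–200 uM in duplicate, 0.5% v/v DMSO final. Mitochondria stained with 250 nM MitoTracker Red CMXRos for 30 min before formaldehyde fixation, imaged by high-content fluorescence; bidirectional fit versus DMSO.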
# [3] = APR_HepG2_MitoticArrest_72hr: Apredica 72-hour HepG2 Assay for Mitotic Arrest (AID 2282918); conditions: high-content imaging, actives raise or lower the signal
# Procedure, shortened: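 Using high-content imaging of fixed HepG2 cells, phospho-histone H3 signal was measured following a 72 hr incubation with ten-point compound dilutions up to 200 uM. DMSO served as the negative control and baseline for bidirectional curve fitting.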
# [4] = APR_HepG2_MicrotubuleCSK_72hr: Apredica 72-hour HepG2 Assay for Microtubule CSK Stabilty (AID 2282919); conditions: HepG2 microtubule cytoskeleton, high-content imaging, actives raise or lower the signal
# Procedure, shortened: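 HepG2 cells were exposed 72 hr to compound at 0.39–200 uM in duplicate (0.5% DMSO final), then fixed and permeabilized. Alpha-tubulin immunofluorescence was imaged by high-content microscopy, with bidirectional fitting against DMSO and taxol as positive control.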
# [5] = APR_HepG2_P-H2AX_24hr: Apredica 24-hour HepG2 Assay for H2AX Phosphorylation (AID 2282920); conditions: high-content imaging, actives raise or lower the signal
# Procedure, shortened: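 Human HepG2 liver cells, treated 24 hr with test chemicals (0.39–200 uM, final DMSO 0.5% v/v), are fixed and co-stained for phospho-H2A.x and c-Jun with Hoechst. Imaged intensity is fitted in both directions against DMSO controls.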
# [6] = APR_HepG2_StressKinase_72hr: Apredica 72-hour HepG2 Assay for Stress Kinase (AID 2282921); conditions: HepG2 stress kinase (phospho-c-Jun) imaging, actives raise or lower the signal
# Procedure, shortened: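 HepG2 cells treated 72 hr with 0.39–200 uM compound, 0.5% v/v DMSO, duplicate wells. After formaldehyde fixation and Triton permeabilization, stained with anti-phospho-c-Jun (1:500) and Cy3 secondary, imaged at 20x. Fitted in both directions against DMSO.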
# [7] = APR_HepG2_p53Act_72hr: Apredica 72-hour HepG2 Assay for p53 Activation (AID 2282923); conditions: high-content imaging, actives raise or lower the signal;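 further: average cellular p53 protein immunofluorescence intensity in HepG2 cells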
# Procedure, shortened: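 HepG2 cells exposed 72 h to 0.39–200 uM in 0.5% DMSO, duplicates. Fixed, permeabilized cells immunostained for p53 (Cy5) with Hoechst; imaged at 20x, fluorescence analyzed bidirectionally against DMSO.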
# [8] = APR_HepG2_MitoMass_72hr: Apredica 72-hour HepG2 Assay for Mitochondrial Mass (AID 2282924); conditions: high-content imaging, actives raise or lower the signal;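 further: MitoTracker Red CMXRos stain intensity per cell imaged as mitochondrial mass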
# Procedure, shortened: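 HepG2 cells dosed 72 hr at 0.39–200 uM (0.5% DMSO), in duplicate. MitoTracker Red CMXRos 250 nM loaded 30 min before formaldehyde fixation; high-content fluorescence imaging, bidirectional fit versus DMSO.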
# [9] = APR_HepG2_NuclearSize_72hr: Apredica 72-hour HepG2 Assay for Nuclear Size (AID 2282925); conditions: high-content imaging, actives raise or lower the signal
# Procedure, shortened: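 HepG2 cells dosed 72 h at 0.39–200 uM (10 concentrations, duplicate) in 0.5% v/v DMSO final. Fixed, Hoechst 33342-stained nuclei imaged; nuclear diameter measured by automated image analysis. Bidirectional fit versus DMSO.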
# [10] = APR_HepG2_StressKinase_24hr: Apredica 24-hour HepG2 Assay for Stress Kinase (AID 2282922); conditions: HepG2 stress kinase (phospho-c-Jun) imaging, actives raise or lower the signal
# Procedure, shortened: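 HepG2 cells exposed 24 h to 0.39–200 uM compound in duplicate (0.5% v/v DMSO final). Cells fixed in 3.7% formaldehyde, permeabilized and immunostained for phospho-c-Jun; read by high-content fluorescence imaging, fitted bidirectionally against DMSO.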
smiles,measurement,setting,value
O=C(OC[C@H]1O[C@@H](OC(=O)c2cc(O)c(O)c(OC(=O)c3cc(O)c(O)c(O)c3)c2)[C@H](OC(=O)c2cc(O)c(O)c(OC(=O)c3cc(O)c(O)c(O)c3)c2)[C@@H](OC(=O)c2cc(O)c(O)c(OC(=O)c3cc(O)c(O)c(O)c3)c2)[C@@H]1OC(=O)c1cc(O)c(O)c(OC(=O)c2cc(O)c(O)c(O)c2)c1)c1cc(O)c(O)c(OC(=O)c2cc(O)c(O)c(O)c2)c1,outcome,[1],inactive
same,AC50,[2],15.1 µM (active)
same,outcome,[3],inactive
same,outcome,[4],inactive
same,outcome,[5],inactive
same,outcome,[6],inactive
same,AC50,[7],23.2 µM (active)
same,AC50,[8],14.5 µM (active)
same,AC50,[9],18.7 µM (active)
CNCc1ccc(NC(=O)c2c[nH]c3c2C(=O)CCC3)cc1,outcome,[1],inactive
same,outcome,[2],inactive
same,outcome,[3],inactive
same,outcome,[4],inactive
same,outcome,[5],inactive
same,outcome,[6],inactive
same,outcome,[7],inactive
same,outcome,[8],inactive
same,outcome,[9],inactive
CC(C)=CCCC(C)=CC=O,outcome,[1],inactive
same,outcome,[3],inactive
same,outcome,[4],inactive
same,outcome,[5],inactive
same,outcome,[6],inactive
same,outcome,[10],inactive
same,outcome,[7],inactive
same,outcome,[8],inactive
same,outcome,[9],inactive
CC(C)c1cccc(C(C)C)c1N1C(=O)c2ccc(O)cc2C1=O,AC50,[1],6.16 µM (active)
same,AC50,[3],6.04 µM (active)
same,AC50,[4],14.8 µM (active)
same,AC50,[5],44 µM (active)
same,AC50,[6],6.1 µM (active)
same,AC50,[10],8.52 µM (active)
same,AC50,[7],3.01 µM (active)
same,outcome,[8],inactive
same,outcome,[9],inactive
CC(C)CCCCCCCOC(=O)CCCCC(=O)OCCCCCCCC(C)C,outcome,[1],inactive
same,outcome,[2],inactive
same,outcome,[3],inactive
same,outcome,[4],inactive
same,outcome,[5],inactive
same,outcome,[6],inactive
same,outcome,[7],inactive
same,outcome,[8],inactive
same,outcome,[9],inactive
On1ccccc1=S,outcome,[1],inactive
same,outcome,[2],inactive
same,AC50,[3],21.5 µM (active)
same,outcome,[4],inactive
same,outcome,[5],inactive
same,AC50,[6],5.96 µM (active)
same,AC50,[7],8.59 µM (active)
same,outcome,[8],inactive
same,AC50,[9],3.98 µM (active)
CC(=O)c1ccc2c(c1)[C@H](NC(=O)c1ccc(F)cc1)[C@@H](O)C(C)(C)O2,outcome,[1],inactive
same,outcome,[2],inactive
same,outcome,[3],inactive
same,outcome,[4],inactive
same,outcome,[5],inactive
same,outcome,[6],inactive
same,outcome,[7],inactive
same,outcome,[8],inactive
same,outcome,[9],inactive
COC(=O)CC(=O)OC,outcome,[1],inactive
same,outcome,[3],inactive
same,outcome,[4],inactive
same,outcome,[5],inactive
same,outcome,[6],inactive
same,outcome,[10],inactive
same,outcome,[7],inactive
same,outcome,[8],inactive
same,outcome,[9],inactive
CCc1cc(SCc2sc(-c3ccc(C(F)(F)F)cc3)nc2CN2CCN(c3ccc(OC)cc3)CC2)ccc1OCC(=O)O,AC50,[1],48 µM (active)
same,AC50,[2],116 µM (active)
same,AC50,[3],45 µM (active)
same,outcome,[4],inactive
same,AC50,[5],54.5 µM (active)
same,outcome,[6],inactive
same,AC50,[7],59 µM (active)
same,AC50,[8],33.2 µM (active)
same,outcome,[9],inactive
O=C(O)CC(O)C(=O)O (configuration not stated),outcome,[1],inactive
same,outcome,[3],inactive
same,outcome,[4],inactive
same,outcome,[5],inactive
same,outcome,[6],inactive
same,outcome,[10],inactive
same,outcome,[7],inactive
same,outcome,[8],inactive
same,outcome,[9],inactive
Cc1[nH]cnc1C[C@H]1CCc2c(C)c3ccccc3n2C1=O,AC50,[1],89 µM (active)
same,outcome,[2],inactive
same,AC50,[3],98.8 µM (active)
same,outcome,[4],inactive
same,AC50,[5],92.8 µM (active)
same,AC50,[6],65 µM (active)
same,AC50,[7],95 µM (active)
same,AC50,[8],24.4 µM (active)
same,outcome,[9],inactive
CCOCCOCCOCCO,outcome,[1],inactive
same,outcome,[2],inactive
same,outcome,[3],inactive
same,outcome,[4],inactive
same,outcome,[5],inactive
same,outcome,[6],inactive
same,outcome,[7],inactive
same,outcome,[8],inactive
same,outcome,[9],inactive
Nc1ccc(Nc2ccccc2)cc1,AC50,[1],29.9 µM (active)
same,outcome,[2],inactive
same,AC50,[3],42.1 µM (active)
same,outcome,[4],inactive
same,AC50,[5],17.9 µM (active)
same,outcome,[6],inactive
same,AC50,[7],33.3 µM (active)
same,outcome,[8],inactive
same,outcome,[9],inactive
O=C(O)c1cc(N=Nc2ccc(S(=O)(=O)Nc3ccccn3)cc2)ccc1O,outcome,[1],inactive
same,AC50,[2],88.8 µM (active)
same,outcome,[3],inactive
same,outcome,[4],inactive
same,outcome,[5],inactive
same,outcome,[6],inactive
same,outcome,[7],inactive
same,outcome,[8],inactive
same,outcome,[9],inactive
CC(C)(O)c1coc(S(=O)(=O)NC(=O)Nc2c3c(cc4c2CCC4)CCC3)c1,outcome,[1],inactive
same,outcome,[3],inactive
same,outcome,[4],inactive
same,outcome,[5],inactive
same,outcome,[6],inactive
same,outcome,[10],inactive
same,outcome,[7],inactive
same,outcome,[8],inactive
same,outcome,[9],inactive
COc1ccc2sc(C(=O)Nc3nnn[nH]3)c(OC(C)C)c2c1,outcome,[1],inactive
same,outcome,[2],inactive
same,outcome,[3],inactive
same,outcome,[4],inactive
same,outcome,[5],inactive
same,outcome,[6],inactive
same,outcome,[7],inactive
same,outcome,[8],inactive
same,outcome,[9],inactive
CCOC(=O)CC(CC(=O)OCC)(OC(C)=O)C(=O)OCC,outcome,[1],inactive
same,outcome,[2],inactive
same,outcome,[3],inactive
same,outcome,[4],inactive
same,outcome,[5],inactive
same,outcome,[6],inactive
same,outcome,[7],inactive
same,outcome,[8],inactive
same,outcome,[9],inactive
CC(C)=CCC/C(C)=C\CO,outcome,[1],inactive
same,outcome,[2],inactive
same,outcome,[3],inactive
same,outcome,[4],inactive
same,outcome,[5],inactive
same,outcome,[6],inactive
same,outcome,[7],inactive
same,AC50,[8],94.5 µM (active)
same,outcome,[9],inactive
O=C(O)c1cccc(N(Cc2cccnc2)c2ccc(OC(F)F)c(OC(F)F)c2)c1,AC50,[1],6.52 µM (active)
same,outcome,[2],inactive
same,AC50,[3],4.04 µM (active)
same,outcome,[4],inactive
same,AC50,[5],30.8 µM (active)
same,AC50,[6],15.4 µM (active)
same,AC50,[7],4.01 µM (active)
same,outcome,[8],inactive
same,AC50,[9],17.4 µM (active)
O=C(O)CCN(C1(C(=O)NO)CCCC1)S(=O)(=O)c1ccc(Oc2ccc(F)cc2)cc1,outcome,[1],inactive
same,outcome,[3],inactive
same,outcome,[4],inactive
same,outcome,[5],inactive
same,outcome,[6],inactive
same,outcome,[10],inactive
same,outcome,[7],inactive
same,outcome,[8],inactive
same,outcome,[9],inactive
Nc1nc2ncc(CNc3ccc(C(=O)N[C@@H](CCC(=O)O)C(=O)O)cc3)nc2c(=O)[nH]1,outcome,[1],inactive
same,outcome,[2],inactive
same,outcome,[3],inactive
same,outcome,[4],inactive
same,outcome,[5],inactive
same,outcome,[6],inactive
same,outcome,[7],inactive
same,outcome,[8],inactive
same,outcome,[9],inactive
CC(O)CN(CCN(CC(C)O)CC(C)O)CC(C)O (configuration not stated),outcome,[1],inactive
same,outcome,[2],inactive
same,outcome,[3],inactive
same,outcome,[4],inactive
same,outcome,[5],inactive
same,outcome,[6],inactive
same,outcome,[7],inactive
same,outcome,[8],inactive
same,outcome,[9],inactive
CC[C@H]1OC(=O)[C@H](C)[C@@H](O[C@H]2C[C@@](C)(OC)[C@@H](O)[C@H](C)O2)[C@H](C)[C@@H](O[C@@H]2O[C@H](C)C[C@H](N(C)C)[C@H]2O)[C@](C)(O)C[C@@H](C)C(=O)[C@H](C)[C@@H](O)[C@]1(C)O,outcome,[1],inactive
same,outcome,[3],inactive
same,outcome,[4],inactive
same,outcome,[5],inactive
same,outcome,[6],inactive
same,outcome,[10],inactive
same,outcome,[7],inactive
same,outcome,[8],inactive
same,outcome,[9],inactive
COC(=O)c1ccccc1O,outcome,[1],inactive
same,outcome,[3],inactive
same,outcome,[4],inactive
same,outcome,[5],inactive
same,outcome,[6],inactive
same,outcome,[10],inactive
same,outcome,[7],inactive
same,outcome,[8],inactive
same,outcome,[9],inactive
Cc1c(-c2cccnc2)c2ccccc2n1CCCCC(=O)O,outcome,[1],inactive
same,outcome,[2],inactive
same,outcome,[3],inactive
same,outcome,[4],inactive
same,outcome,[5],inactive
same,outcome,[6],inactive
same,outcome,[7],inactive
same,outcome,[8],inactive
same,outcome,[9],inactive
O=P(OC(CCl)CCl)(OC(CCl)CCl)OC(CCl)CCl,AC50,[1],47.5 µM (active)
same,AC50,[3],39.6 µM (active)
same,outcome,[4],inactive
same,AC50,[5],43.4 µM (active)
same,AC50,[6],59.2 µM (active)
same,outcome,[10],inactive
same,outcome,[7],inactive
same,outcome,[8],inactive
same,outcome,[9],inactive
O=C(CCCCCCCCc1cccnc1)N1CCC(C=C(c2ccccc2)c2ccccc2)CC1,outcome,[1],inactive
same,outcome,[2],inactive
same,outcome,[3],inactive
same,outcome,[4],inactive
same,outcome,[5],inactive
same,outcome,[6],inactive
same,outcome,[7],inactive
same,outcome,[8],inactive
same,outcome,[9],inactive
CC(C)CC(C)(O)C#CC(C)(O)CC(C)C (configuration not stated),outcome,[1],inactive
same,outcome,[3],inactive
same,outcome,[4],inactive
same,outcome,[5],inactive
same,outcome,[6],inactive
same,outcome,[10],inactive
same,outcome,[7],inactive
same,outcome,[8],inactive
same,outcome,[9],inactive
